NS1 inh: qHTS Assay for Inhibitors of Influenza NS1 Protein Function. 270,000 tested, 0.4% active. Potency, µM (top dose mostly 46.1 µM); calls by dose curve; further: actives are rising curves; nearly all actives have a fitted effect of over 50% in size
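Compounds were scored for reversing the slow growth caused by influenza A NS1 in S. cerevisiae, measured by optical density at 600 nm. Assay medium contained 2% galactose at pH 6.0; NS1-free yeast of the same strain were the positive control.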
Pf growth 96h: Primary qHTS for delayed death inhibitors of the malarial parasite plastid, 96 hour incubation | AID 504834, 2011 | Potency, µM (series often up to 28.7 µM), actives largely listed as inhibitors | 320,000 tested, 6.9% active | P. falciparum luciferase reporter growth, 96 h
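Readout is luminescence from an integrated firefly luciferase in P. falciparum. Red cells, 2% hematocrit and 0.05% parasitemia final, were cultured with compound through two parasite generations (96 hours) at 37 C, 5% CO2.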
Sm TGR block: qHTS Assay for the Inhibitors of Schistosoma Mansoni Peroxiredoxins; Schistosoma mansoni thioredoxin glutathione reductase (TGR), Q962Y6; purified TGR, DTNB reduction, TNB absorbance 405 nm; Potency, µM (doses to about 114 µM), actives largely listed as inhibitors; 360,000 tested, 3% active; further: nearly all actives have a fitted effect of over 60% in size
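First, TGR (20 nM dispensed) and NADPH were mixed with compound. Second, a 15 min room-temperature incubation followed. Third, further NADPH and then DTNB were added to start the reaction. Finally, TNB absorbance was monitored kinetically.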
Shiga toxin inh: A qHTS for Small Molecule Inhibitors of Shiga Toxin. Vero cells, Shiga toxin protein synthesis inhibition reporter. inhibition, % at 38.7 µM. 290,000 tested, 9.2% active. AID 2315, 2010; in the data active means inhibition mostly above about 28%, no sharp cut-off; inactive means mostly below about 43%
CHX counter: Cycloheximide Counterscreen for Small Molecule Inhibitors of Shiga Toxin; cell reporter, cycloheximide protein synthesis inhibition counterscreen; max response, %; 300,000 tested, 12% active; AID 2314, 2010; in the data active means max response mostly above about 13%, no sharp cut-off; inactive means mostly below about 14%; further: read at 38.3 µM for the half of the compounds with a filed dose
Pf growth 48h: Primary qHTS for delayed death inhibitors of the malarial parasite plastid, 48 hour incubation | P. falciparum luciferase growth in erythrocytes, 48 h | Potency, µM (highest dose often 28.7 µM), actives largely listed as inhibitors | 310,000 tested, 5.9% active | AID 504832, 2011
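Growth was read as firefly luciferase luminescence after a 48 h, 37 C, 5% CO2 exposure of compounds to reporter-bearing P. falciparum cultures (0.1% parasitemia, 2% hematocrit final) in Albumax-supplemented RPMI 1640.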
Hits are given with their value. In the library only some 21% were active in any assay of this set; here they are far more common. Unless noted, the call rests on the fitted dose curve; in most records, active means well fitted curve in the direction sought with a large enough effect; inconclusive means small, poorly fitted or top-dose-only effect, or another doubt; inactive means no such curve, though single readings can be large; an effect the other way counts as inactive or inconclusive.

For COc1ccc(C2c3ccc(O)cc3Oc3ncn(CC(C)C)c(=N)c32)cc1 (stereo unspecified) the results were NS1 inh inactive, Pf growth 96h inactive, Sm TGR block inactive, Shiga toxin inh inactive, CHX counter inactive and Pf growth 48h 5.2µM.
Cc1nn(-c2ccccc2)c(/N=C/c2ccccc2O)c1-c1ccccc1 was read as NS1 inh inactive, Pf growth 96h inconclusive, Sm TGR block inactive, Shiga toxin inh active, CHX counter 80 and Pf growth 48h inactive.
Nc1nnc(-c2cc3ccccc3oc2=O)s1 was read as Sm TGR block inactive, Shiga toxin inh 152, CHX counter 44 and Pf growth 48h inactive.
CCCSc1nc2sc3c(c2c(=O)[nH]1)CCN(Cc1ccccc1)C3 was read as NS1 inh inactive, Pf growth 96h 4.1µM, Sm TGR block inactive, Shiga toxin inh inactive, CHX counter inactive and Pf growth 48h inconclusive.
Screening CCn1c(CCCOc2ccc(Cl)cc2Cl)n[nH]c1=S returned NS1 inh inactive, Pf growth 96h inactive, Sm TGR block inactive, Shiga toxin inh 57, CHX counter 21 and Pf growth 48h inactive.
Screening O=C(NCCN1CCN(C(=O)c2ccc([N+](=O)[O-])cc2)CC1)C(=O)NCc1ccccc1 returned NS1 inh inactive, Pf growth 96h inactive, Sm TGR block inactive, Shiga toxin inh inactive, CHX counter inactive and Pf growth 48h inactive.
For Cc1ccc(Cc2nc(-c3cccnc3)no2)cc1 the results were NS1 inh inactive, Pf growth 96h inactive, Sm TGR block inactive, Shiga toxin inh 111, CHX counter 34 and Pf growth 48h inactive.
COc1ccc2c(c1)[C@H]1[C@H](CO2)[C@H](c2ccccc2)[C@]2(C)C(=O)Nc3cc(Cl)ccc3C(=O)N12 was read as Pf growth 96h 1.85µM, Sm TGR block inactive and Pf growth 48h 5.22µM.
`COc1ccc(NC(=O)CCC(=O)N2CCOCC2)c([N+](=O)[O-])c1` gave NS1 inh inactive, Pf growth 96h inactive, Sm TGR block inactive, Shiga toxin inh inactive, CHX counter inactive and Pf growth 48h inactive.
`CC(C)Oc1cccc(C(=O)C2CCCN(C(=O)CCc3cnn(C)c3)C2)c1` (stereo unspecified) gave NS1 inh inactive, Pf growth 96h inconclusive, Sm TGR block inactive, Shiga toxin inh 66, CHX counter 52 and Pf growth 48h inactive.
`C#CCNC(=O)C1=C[C@H](c2ccc3c(c2)OCO3)[C@@H](CCCO)[C@H](OCC)O1` gave NS1 inh inactive, Pf growth 96h inconclusive, Sm TGR block 45µM, Shiga toxin inh inactive, CHX counter inactive and Pf growth 48h inconclusive.
For Cc1cc(C(=O)N/N=C/c2cccc3ccccc23)c(C)o1 the results were NS1 inh inactive, Pf growth 96h inconclusive, Sm TGR block inactive, Shiga toxin inh inactive, CHX counter 29.5 and Pf growth 48h inactive.
Screening CCOC(=O)c1cc(OC(=O)c2ccc(OC)c(OC)c2)n(-c2ccccc2)n1 returned Sm TGR block inactive.
For COc1ccc(C)cc1Nc1n[n+](-c2ccccc2)c(-c2ccc(NC(C)=O)cc2)s1 the results were NS1 inh inactive, Pf growth 96h inconclusive, Sm TGR block inactive, Shiga toxin inh inactive, CHX counter inactive and Pf growth 48h inconclusive.
COc1ccc(NS(=O)(=O)c2ccc(-c3coc(C)n3)cc2)cc1 was read as NS1 inh inactive, Pf growth 96h inactive, Sm TGR block inactive, Shiga toxin inh inactive, CHX counter inactive and Pf growth 48h inactive.
`COc1ccc(F)c(CN2CCC(N3CCC(C(=O)N4CCOCC4)CC3)CC2)c1` gave NS1 inh inactive, Pf growth 96h inactive, Shiga toxin inh inactive, CHX counter inactive and Pf growth 48h inactive.
c1ccc(Cn2c(NCc3ccccn3)nc3ccccc32)cc1 was read as Pf growth 96h inconclusive, Sm TGR block inactive, Shiga toxin inh inactive, CHX counter inactive and Pf growth 48h inactive.
For COc1ccc(CCNC(=O)C2CCCN(S(=O)(=O)c3ccc4c(c3)oc(=O)n4C)C2)cc1OC (stereo unspecified) the results were Sm TGR block inactive.
`CCOc1ccccc1NC(=O)CSc1cc(=O)n(CC)c2ccccc12` gave Sm TGR block inactive.
CC(NC(=O)/C=C/c1ccco1)c1nc2ccccc2n1Cc1ccccc1F (stereo unspecified) was read as NS1 inh inactive, Pf growth 96h 10.4µM, Sm TGR block 35.5µM, Shiga toxin inh inactive, CHX counter 27.4 and Pf growth 48h inconclusive.
For COc1ccc(S(=O)(=O)N2CCCCCC2)cc1N(C)S(=O)(=O)c1ccc(C)cc1 the results were NS1 inh inactive, Pf growth 96h 10.4µM, Sm TGR block inactive, Shiga toxin inh inactive, CHX counter inactive and Pf growth 48h inactive.
`O=C(NCCc1ccc(Cl)cc1)c1cnc2sc(N3CCCCC3)nn2c1=O` gave Sm TGR block inactive.
`CCOc1ccc(C(=O)CC(=O)C(=O)NCCc2ccc(OC)c(OC)c2)cc1` gave NS1 inh inactive, Pf growth 96h inactive, Sm TGR block inactive, Shiga toxin inh inactive, CHX counter inactive and Pf growth 48h 13µM.
`CCC(CC)c1nnc(NC(=O)CCc2ccccc2OC)s1` gave NS1 inh inactive, Pf growth 96h inactive, Sm TGR block inactive, Shiga toxin inh inactive, CHX counter inactive and Pf growth 48h inactive.
O=C(CSc1ncccn1)Nc1cc(Cl)ccc1[N+](=O)[O-] was read as Pf growth 96h inactive, Sm TGR block inactive, Shiga toxin inh inactive, CHX counter 23 and Pf growth 48h inactive.
`CC(NC(=O)COc1ccc(S(=O)(=O)N2CCCC2)cc1)c1ccccc1` (stereo unspecified) gave NS1 inh inactive, Pf growth 96h inactive, Sm TGR block inactive, Shiga toxin inh inactive, CHX counter inactive and Pf growth 48h inconclusive.
Screening CC(C(=O)NC(C)(C)C)N(Cc1cccs1)C(=O)CCN1CCc2ccccc21 (stereo unspecified) returned Pf growth 96h inactive, Sm TGR block inactive, Shiga toxin inh inactive, CHX counter inactive and Pf growth 48h inconclusive.
For CC(=O)c1ccc(S(=O)(=O)NCCC(=O)NCCc2c[nH]c3ccccc23)cc1 the results were Pf growth 96h inactive, Sm TGR block inconclusive and Pf growth 48h inconclusive.
`Cn1c(=O)c2c(SCC(=O)Nc3ccc(F)cc3F)nc(C3CCCC3)nc2n(C)c1=O` gave Sm TGR block inactive.
Cc1cccc(OCCCC(=O)Nc2nccs2)c1 was read as NS1 inh inactive, Sm TGR block inconclusive, Shiga toxin inh inactive, CHX counter inactive and Pf growth 48h inconclusive.
CCc1c(C)[nH]n(-c2nc(-c3ccccc3)cs2)c1=O was read as Pf growth 96h inactive, Sm TGR block inactive, Shiga toxin inh inactive, CHX counter inactive and Pf growth 48h inactive.
Cc1c(-c2nnc(SCC(=O)Nc3ccccc3F)o2)nnn1-c1ccc(F)cc1 was read as Sm TGR block inactive.
